Assay results as given in the supplement of paper PMC6555819.

The sequences below were run on VDR:RXRa (NR concentration 270 nM, RXRa partner concentration 90 nM) (assay: PBM binding z-score (relative to random genomic background probes); higher = stronger binding; sequences stand for … in GC…GCGATTGACAGCGTAGAATGAAGG).
Method: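 Protein-binding microarray (Agilent 4x180K custom design, double-stranded 60-nt probes: 5' GC cap, 34-nt variable region, 24-nt constant primer region; full probe sequence given). Purified or IVT nuclear receptor:RXRα heterodimers (3:1 NR:RXRα, mostly 270:90 nM) or homodimers were incubated for 1 h in PBS with 2% milk and no ligand, then detected with Alexa488 antibodies. Fluorescence from o1-orientation probes (~5 replicates averaged) was converted to z-scores against 500 random hg19 background probes. Variable regions are seed direct-repeat (DR0–DR5) sites, all their single-nucleotide variants and half-site ablations.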

Sequence	PBM binding z-score
CCTAACGGGTCACTGACAGGTTATAGCATTTGGA	3.21
TATACAGGGTCAAATGCCAGAGTACGAATGTCGA	4.82
CTACCAAGGTGAACAAGGTGGTTGATTACTATTC	1.84
CCGACTGGGGCAAAGGTTACCCTACTCAGTACGA	1.23
TCAGACAGGTGAAGGTAAATCAGGTACGCAGTCG	1.2
CGTCCAAGGTCAAAGGTCAGTGAGGAGATGACGG	6.92
TGAATGAGGTTATAAGATCAGAGAACGTTGCAAA	0.965
TCGAGTAGGTTAGGGCCATTCAGAATGGCGTCGA	-0.353
ATATGTAGGTTACATCCGGCTCATTCAGGCTATG	0.412
ATATGTAGGTTAGCTGGGGTCATTTAGACTAGGC	5.97
CAAACTAGGTCAAAGTTCAAAGTCGAGCCAACCA	6.12
CTTACAGGGTCAGCTAGGCCAGAGTAGGGACGGC	3.88
GCAGACAGGTGGAACGCAGGTAACTCAGGGTGGC	-0.675
ACTAGCAGGCCAAGGGTCACTGAAGATTAGTCCG	2.81
CCTTACGGGTCACGAGGGTATAGCACGACGAGCG	5.04
CGAACTAGGCCATCCAGGACAGTGAATACATTGA	0.0871
ACTAGTTGGTCAGCTGAGGTCACGCACAATTCGG	5.09
GCAGACAGGTGAAACGCAGGTAACTCCGGGTGGC	-0.595
CGTCCAAGGTCAGCAGGTCTGTGAAAGCGACGTG	4.69
TGAATTAGGTTAAAGATCAGGGAACGTGGCGTCG	0.374

Sequence	PBM binding z-score
CCTTACGGGTCATGGTTATAGCACGGGTGGTACG	3.23
TAGCCTAGGTCATGGGGCCAGTATAGTACGCATC	2.69
ACTAGCAGGCCACGGGTCACTCAAGATTAGTCCG	1.2
CTCGAAAAGTCGGTTGAGGTGAGTATACGGATAA	-0.065
TCATATAGGTAAAAGCTAGGTGAAAGTCCGATCT	0.608
GCTGCTAGATCAACTGATGGTCAGCTAAAGCTCG	-0.766
CCAGACAGGTGAAAAGTAACTCAGTCTGGTACGC	0.113
GATACAGGGTCAAGTCCAGAGTACGCGTATTGAT	4.66
TCGACTAGGTTAGTCGGGGCATTCAGCCAACATA	1.81
TCTGCGAGGTCAGTTGGTCAGCTAACGAGCTGCC	3.43
ATACCAAGGTGATCGGGAGGTCGTTGATACTAAC	2.58
GCTATTAGTTGAAAGGTCAACCGAATGATTCTCG	4.71
CCTCGGAGGACAACAGGGGGTCAGAGCTGCCAGA	3.17
ATCTCTAGGTAAAGATAGTTCAGTGTATGCAAAT	0.93
ATCGAATGGTCGACGAGGTGAGTATACACCGTTT	0.0601
CGAACGAGGGCATGAGTTGATAACAAATGCCGAT	1.04
TCATATAGGTAAACAGGTGAAAGTTCGTAAGTTA	1.98
CCTACTGGGCCATCAGGTCATTTATATCAACGTT	1.65
CGTCCATGGTCAAAGGTCAGTGAAGAGATGACGG	3.39
TTCCCAAGGTGAGCTGAGGTCGTTGATCCAACTC	4.13
